# PubChem BioAssay AID540351 (The Scripps Research Institute Molecular Screening Center, 2011)
# Values without a mark were called inactive. No rule for the calls is given here.
# System: Rolipram
# Assay: selectivity profiling over binding targets, CYP450 – biochemical, Ricerca HitProfilingScreen, selectivity assay for S1P3 agonist project, profiling panel (AID 540351)
# Settings: Ricerca receptor/enzyme binding panel plus CYP450, at 30 µM, active compounds read high
compound,measurement,value
O=C(c1cc(C2CC2)on1)N(C1CCCCC1)C1CCCCC1,inhibition,18%
